Test systems include SR leukemia; RPMI-8226 leukemia; OVCAR-8 ovarian; OVCAR-5 ovarian; OVCAR-4 ovarian; SK-OV-3 ovarian; IGROV1 ovarian; OVCAR-3 ovarian; HS 578T breast; NCI/ADR-RES ovarian.
What all share (assay): NCI-60 one-dose screen, 48 h (100 = growth as untreated, 0 = no growth, -100 = all killed)
Common to all, as to details: 10 µM unless noted

This is part of a sample that, as a whole, favours compounds with a hit. Of some 83,000 tested, about 20% had one in any assay.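 Method: cells in 96-well plates; compound added at one concentration; 48 h incubation; percent growth measured; values under 10 scored active.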 A number with no mark means an inactive call. Activity calls are given as the source filed them.

For `CCOC(=O)c1cc(C(=O)c2cc(OC)c(OC)c(OC)c2)n2ccc(-c3ccncc3)cc12`, the growth is 69.4% in the experiment on SR leukemia; 56.9% with RPMI-8226 leukemia; 90.5% in the experiment on OVCAR-8 ovarian; 113% with OVCAR-5 ovarian; 96.3% in the experiment on OVCAR-4 ovarian; 87% in the experiment with SK-OV-3 ovarian. Further, the growth was 111% in the experiment with IGROV1 ovarian, 109% in the experiment with OVCAR-3 ovarian, 86.8% in the experiment on HS 578T breast and 99.2% in the experiment on NCI/ADR-RES ovarian.

For `COc1cc(-c2csc(NC(=O)c3cc(-n4cnc(C)c4)cc(C(F)(F)F)c3)n2)cc(OC)c1OC`, the growth is 34% in the experiment on SR leukemia; 24.1% in the experiment on RPMI-8226 leukemia; 40.2% with OVCAR-8 ovarian; 104% in the experiment on OVCAR-5 ovarian; 70.9% with OVCAR-4 ovarian; 114% in the experiment with SK-OV-3 ovarian. Moreover, the growth with IGROV1 ovarian was 52%; in the experiment on OVCAR-3 ovarian, 65%; in the experiment with HS 578T breast, 26.7%; with NCI/ADR-RES ovarian, 64.9%.

For `COc1cc(/C=C\c2cc(/C=C\c3ccc(O)c(OC)c3)n(C(=O)COc3ccc(Cl)cc3Cl)n2)ccc1O`, the growth in the experiment with SR leukemia is 0.0066% (active); with RPMI-8226 leukemia, -6.8% (active); with OVCAR-8 ovarian, 6.52% (active); in the experiment on OVCAR-5 ovarian it was 56.7%; in the experiment on OVCAR-4 ovarian it was 31.4%; with SK-OV-3 ovarian it was -0.155% (active). The growth with IGROV1 ovarian was 12.5%; with OVCAR-3 ovarian it was 14%; in the experiment with HS 578T breast, 10.2%; in the experiment with NCI/ADR-RES ovarian, 21.5%.

Regarding `COc1cccc(/C=C/C(=O)c2cc3c(N)c(C(=O)Nc4ccccc4)sc3nc2C)c1`, the growth is 10.8% in the experiment on SR leukemia; -18.7% (active) in the experiment on RPMI-8226 leukemia; 3.31% (active) with OVCAR-8 ovarian; 46.1% in the experiment on OVCAR-5 ovarian; 61.5% in the experiment with OVCAR-4 ovarian; 94.6% in the experiment on SK-OV-3 ovarian. Further, the growth with IGROV1 ovarian was 2.44% (active); in the experiment on OVCAR-3 ovarian it was -26.5% (active); in the experiment on HS 578T breast, 24.6%; in the experiment on NCI/ADR-RES ovarian, -10.5% (active).

For `C=C(C)[C@@H]1CC[C@]2(C)[C@H](CC=C3[C@@H]4[C@H](C)[C@@H](C)CC[C@]4(CO)CC[C@]32C)[C@@]1(C)CCCN`, the growth is -35.4% (active) in the experiment with SR leukemia; -33.7% (active) in the experiment with RPMI-8226 leukemia; -48.5% (active) with OVCAR-8 ovarian; 60.6% in the experiment with OVCAR-5 ovarian; 5.39% (active) with OVCAR-4 ovarian; 14.1% with SK-OV-3 ovarian. In addition, the growth in the experiment on IGROV1 ovarian was 30%; in the experiment on OVCAR-3 ovarian, 20.1%; with HS 578T breast it was 25.3%; in the experiment with NCI/ADR-RES ovarian, 14.1%.

Regarding `C/C(=N\NC(=O)c1ccccc1O)c1cccc(/C(C)=N/NC(=O)c2ccccc2O)n1`, the growth with SR leukemia is 16.6%; with RPMI-8226 leukemia, 41.4%; in the experiment with OVCAR-8 ovarian, 32.3%; in the experiment with OVCAR-5 ovarian, 78.9%; in the experiment on OVCAR-4 ovarian, 35.4%; in the experiment with SK-OV-3 ovarian, 45.6%. The growth in the experiment on IGROV1 ovarian is 61.8%; in the experiment on OVCAR-3 ovarian it was 9.77% (active); in the experiment with HS 578T breast it was 69.3%; with NCI/ADR-RES ovarian, 59.1%.

On to `CCOC(=O)C(=Cc1cccc(Br)c1)C(=O)OCC`, for which the growth was 3.67% (active) in the experiment on SR leukemia; 12.9% with RPMI-8226 leukemia; 29.5% in the experiment on OVCAR-8 ovarian; 42.9% in the experiment with OVCAR-5 ovarian; 48.2% in the experiment with OVCAR-4 ovarian; 86.2% in the experiment with SK-OV-3 ovarian. Moreover, the growth was 47.8% in the experiment with IGROV1 ovarian, 15.6% in the experiment on OVCAR-3 ovarian, 25.6% with HS 578T breast and 11.7% in the experiment with NCI/ADR-RES ovarian.

In the case of `O=C1/C(=C/c2ccc(Cl)cc2)COc2ccc(O)c(O)c21`, the growth was 15% in the experiment with SR leukemia; 1.87% (active) in the experiment on RPMI-8226 leukemia; 4.8% (active) in the experiment with OVCAR-8 ovarian; -22.9% (active) with OVCAR-5 ovarian; 27.6% in the experiment on OVCAR-4 ovarian; 65.7% with SK-OV-3 ovarian. The growth in the experiment with IGROV1 ovarian was -38% (active); in the experiment with OVCAR-3 ovarian, -27.2% (active); in the experiment with HS 578T breast, 20.4%; with NCI/ADR-RES ovarian, 3.66% (active).

Consider `CN(C)C1CCN(Cc2ccc(NC(=O)c3cncc(C#Cc4cnc(N)c5ncccc45)c3)cc2C(F)(F)F)CC1`, for which the growth in the experiment on SR leukemia is 1.15% (active); in the experiment on RPMI-8226 leukemia, 60.9%; in the experiment on OVCAR-8 ovarian, -25.4% (active); in the experiment on OVCAR-5 ovarian, 123%; in the experiment with OVCAR-4 ovarian, -14.7% (active); in the experiment on SK-OV-3 ovarian, 103%. Besides, the growth is 112% in the experiment on IGROV1 ovarian, 97.9% with OVCAR-3 ovarian, 44.9% with HS 578T breast and -63.9% (active) in the experiment on NCI/ADR-RES ovarian.

As for `O=C(O)/C(=C\c1ccc(Cl)cc1)c1ccc(Cl)cc1`, the growth in the experiment on SR leukemia was 96.8%; with RPMI-8226 leukemia it was 100%; in the experiment with OVCAR-8 ovarian it was 96.3%; in the experiment with OVCAR-5 ovarian it was 74.1%; in the experiment with OVCAR-4 ovarian, 90.5%; in the experiment with SK-OV-3 ovarian, 111%. Besides, the growth in the experiment with IGROV1 ovarian was 71.2%; in the experiment on OVCAR-3 ovarian it was 101%; with HS 578T breast, 78%; in the experiment with NCI/ADR-RES ovarian, 90.1%.

For the compound `O=C1/C(=C\c2cn(-c3ccccc3)nc2-c2ccc(-c3cccs3)cc2)CCc2ccccc21`, the growth is 15.9% in the experiment with SR leukemia; 52.2% in the experiment on RPMI-8226 leukemia; 82.5% in the experiment with OVCAR-8 ovarian; 94.9% with OVCAR-5 ovarian; 75.1% with OVCAR-4 ovarian; 86.7% with SK-OV-3 ovarian. For the same compound, the growth in the experiment with IGROV1 ovarian is 56.5%; in the experiment on OVCAR-3 ovarian, 47.3%; in the experiment with HS 578T breast, 81.8%; in the experiment with NCI/ADR-RES ovarian it was 35.5%.

Regarding `CCOP(=O)(OCC)c1nc(-c2ccccc2)oc1NCc1cccnc1`, the growth in the experiment on SR leukemia is 102%; with RPMI-8226 leukemia, 101%; in the experiment with OVCAR-8 ovarian, 106%; with OVCAR-5 ovarian, 101%; in the experiment with OVCAR-4 ovarian, 112%; in the experiment on SK-OV-3 ovarian it was 106%. The growth is 100% with IGROV1 ovarian, 110% in the experiment on OVCAR-3 ovarian, 109% in the experiment with HS 578T breast and 105% in the experiment on NCI/ADR-RES ovarian.

For the compound `COc1ccc(C(=O)Nc2ncc(Cc3ccc(F)cc3)s2)cc1`, the growth with SR leukemia is 11.1%; in the experiment with RPMI-8226 leukemia, 15.9%; in the experiment with OVCAR-8 ovarian it was 27.6%; in the experiment on OVCAR-5 ovarian, 29.6%; in the experiment on OVCAR-4 ovarian, 48.9%; with SK-OV-3 ovarian, 44.6%. Further, the growth was 18.3% in the experiment with IGROV1 ovarian, -22.2% (active) in the experiment with OVCAR-3 ovarian, 31.7% with HS 578T breast and 7.08% (active) in the experiment with NCI/ADR-RES ovarian.

Source of the values: PubChem BioAssay (NCI).
